Results as given in paper PMC12136788.
Changes are numbered by the printed parent chain. The full ranking holds about 24,000 sequences; the median of “enrichment r” is about 0.99, and the highest 2% start at about 3.7. The sample as a whole holds a higher share of the highest values than the screen did.

T1: UNK ZnF1-3 (human, UniProt Q9C0B0 31-174)
T1 sequence: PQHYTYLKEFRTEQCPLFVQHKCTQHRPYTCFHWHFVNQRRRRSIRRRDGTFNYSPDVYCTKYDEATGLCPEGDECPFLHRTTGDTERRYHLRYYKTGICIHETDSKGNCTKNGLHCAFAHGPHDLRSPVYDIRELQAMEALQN

B1: chr13:100200628:100200629:-_ENSMUSG00000052727_ENSMUST00000064762|perfect_dup|FALSE|FALSE (ssRNA)
RNA: GGGAGUUCUACAGUCCGACGAUCGUCACCAGGUGUCUUCCCUCCACUGUCCUUCUCCAGGCCAGGUGUGGACAAAUCUCUAUUCAAGGCUAGAUGGUGUUGCAUUGUAUCGAAUAACACUGAGGCACGGAAGCCAUAGGGCUCCAACAGAGGAUUGAGCAUCA
B2: chr14:78183846:78183847:+_ENSG00000119705_ENST00000557342|hu_hu|hu_hu_hu_mus_False|78_88 (ssRNA)
RNA: GGGAGUUCUACAGUCCGACGAUCUCUCAGAAAUCUUUCUUCAUCAGCAUCAUCAGAUGUUUGCGGAGCCUUUGCUCUUUGAGCUUGAACGUGGAUCUAUGGGAGGGAAAGCACUGUCAGAAAAGGUAAUUUUUUUUUUAAAGACAACAGAGGAUUGAGCAUCA
B3: chr7:127875444:127875445:+_ENSMUSG00000046096_ENSMUST00000060175|mus_hu|FALSE|FALSE (ssRNA)
RNA: GGGAGUUCUACAGUCCGACGAUCAAAGGCAUAUAACAUAUAAAGAAAAUAUUGUAUUGCUCAGGUUUUGGUAAAGAUGUAUUAAUAAUGCUUACAGAUAAAAAUAAUGAAAUUAGUGUUGUAAAUAGCCAAAAUAGCCAGAUACAACAGAGGAUUGAGCAUCA
B4: chr18:35731629:35731630:+_ENSMUSG00000037236_ENSMUST00000166793|mus_hu|FALSE|FALSE (ssRNA)
RNA: GGGAGUUCUACAGUCCGACGAUCUAUUUUAUAGAUUAAAAAAAAAAAUUUUUUUAAAGACGGCCAAAAAGAAAGCUCAAACUAGAAAGCUAGGUUAACUUUGCUUCAAAAAUGGUAACGCCAAGAAAAAGGAUCAAUAAGGACCAACAGAGGAUUGAGCAUCA
B5: chr18:35731629:35731630:+_ENSMUSG00000037236_ENSMUST00000166793|mus_hu|motif|central (ssRNA)
RNA: B4 RNA with U82G, A83G
B6: chr18:51681570:51681571:-_ENSG00000134046_ENST00000256429|hu_hu|FALSE|FALSE (ssRNA)
RNA: GGGAGUUCUACAGUCCGACGAUCGAUAUAUACAUCAAAAAUACAUCUAAAAAGGCAUUGGUUAGUGCUAUUAAAAAGCUCUAUGUGCUCGGGUACAUUUUUUUUCUUACAGGCAAAAGCCAGUGGAAACAUUUUUGUUCAAUUCAACAGAGGAUUGAGCAUCA
B7: chr1:66485654:66485655:+_ENSMUSG00000015222_ENSMUST00000024639|mus_hu|FALSE|FALSE (ssRNA)
RNA: GGGAGUUCUACAGUCCGACGAUCUUUUUAAAUAGAAAAUUGUAACAAUUACUACAGUUUGGGGAUGAGAUUAUUUAUUUUAUGGUUUAUAAAGAAUGAAUAUAACAACUGCUCAGAGCCCACUCCUGCCAAGAGCUCAUGCCUCAACAGAGGAUUGAGCAUCA
B8: chr9:74904954:74904955:+_ENSMUSG00000007656_ENSMUST00000169492|mus_hu|FALSE|FALSE (ssRNA)
RNA: GGGAGUUCUACAGUCCGACGAUCCCAAAAGGUAAAUACAGAAGAAAUCAAUACAAUAGAGAUUAUAUUAAAUAAGAGUAACAUACAAAGCUAUAAUUAAGAUGAAGUAAUGAAAGCCAAAACAUUAAAAUUUUAAAACUUGCUCAACAGAGGAUUGAGCAUCA
B9: 129217275_129261777_1030_CDS_ENSMUSG00000036155_ENSMUST00000038361|mouse|control|control (ssRNA)
RNA: GGGAGUUCUACAGUCCGACGAUCGUAGCCAUCCAUAGGAGGCAAUACACAUUUUUCCUGAACUCCAUUAAUGAUAUCUGCCACAUUAAUUUUCUCAAGCGACACCAAGCUGGGGACAGCCGUGGUGGAGUUGGUGGAGUUCGCCAACAGAGGAUUGAGCAUCA
B10: 107042093_107043494_1117_CDS_ENSMUSG00000031878_ENSMUST00000034349|mouse|control|control (ssRNA)
RNA: GGGAGUUCUACAGUCCGACGAUCAACAGACUGAAGCAAUUUGGCAACGUGAUUGCCUACAGCAGCAGCAUCUUUCUUUGCUUUCUCUCGGUAAACAUUCUGCAGUUUUAUGUAUUUGUUUGAAUCUGCAAUCAUAUCAGGAAUCAACAGAGGAUUGAGCAUCA
B11: chr7:141441981:141441982:+_ENSG00000106028_ENST00000265304|hu_mus|hu_hu_hu_mus_False|58_58 (ssRNA)
RNA: GGGAGUUCUACAGUCCGACGAUCCUCAUGUCUUACAAACUGACGAAAUACCUGUAACACAGGUCUUCGAAACAUGGCUUCUAUUUUUCUUACAACCUAAUCUUUAGGCUUUUCCUAAAGGAAAGAAAGAAAAGAGAAAAAUGACAACAGAGGAUUGAGCAUCA
B12: chrX:16871948:16871949:-_ENSG00000102054_ENST00000404022|hu_mus|FALSE|FALSE (ssRNA)
RNA: GGGAGUUCUACAGUCCGACGAUCAGUAAAGAUUGCUUUAGCAUCCACAAUUUUGCCUUCCUUUGGUCCUGCAUUUAUAUCCCACAGGCAGACAGUAUGGUCAUCAGAUGCACUCAGGAGAUGCCCACUCAGAUUAGAAUUCCACAACAGAGGAUUGAGCAUCA
B13: chr22:35691198:35691199:+_ENSG00000100281_ENST00000216106|hu_mus|FALSE|FALSE (ssRNA)
RNA: GGGAGUUCUACAGUCCGACGAUCACAGUCCUGUGAGAAGCUUAGCUGUGACAGCAGUCGGGCUAUGGGAAGGAGUUCCCUAGGAUGCCAGCUGGCUACAUGGUCCCCAAAGGUUUACUGUGAUGCUGCCUCGUUCCAUCCAGGCAACAGAGGAUUGAGCAUCA
B14: chr9:14812383:14812384:-_ENSMUSG00000031934_ENSMUST00000164273|mus_mus|mus_mus_mus_hu_True|28_48 (ssRNA)
RNA: GGGAGUUCUACAGUCCGACGAUCAUAGCCCAGGUAGAUACACGCUAACAGUAUAAUGAUGAGUGUCAGCAGGCGGCAGCUAAUGUAUUUCAUGAUUAAAUUAUUAGAGUUCUUUUUUGUCUUCAAGUACUGCUCCACAAUUGGCAACAGAGGAUUGAGCAUCA
B15: chr9:14812383:14812384:-_ENSMUSG00000031934_ENSMUST00000164273|mus_mus|mus_mus_mus_hu_True|48_48 (ssRNA)
RNA: B14 RNA with G108A, C111U, U114C
B16: chr9:14812383:14812384:-_ENSMUSG00000031934_ENSMUST00000164273|mus_mus|mus_mus_mus_hu_True|38_48 (ssRNA)
RNA: B14 RNA with U101G, U103C, G108A, C111U, U114C
B17: chr12:1897663:1897664:+_ENSG00000006831_ENST00000357103|hu_mus|motif|central (ssRNA)
RNA: GGGAGUUCUACAGUCCGACGAUCGCUUUGUGAUUUCAGCAACUUAUAGAGGGGAGAGAGGAAAUACUGAAAAAGGCCACGGUUUAAUGAUGAGAGAGUGAAGGUGUACAGGUUCCUAACCAGCCUAGGGCCAAAAAAGGAGACCAACAGAGGAUUGAGCAUCA
B18: chr1:6284582:6284583:-_ENSG00000116237_ENST00000343813|hu_hu|motif|central (ssRNA)
RNA: GGGAGUUCUACAGUCCGACGAUCAGCUAGGAAUACCCCUUUGAAUGUGUACUGCUACUUAUAAAAAAUAGGUAUGUAGCGGUGAUUAAAUAGAUGAAGGGCCAAAGCAUCCUAUGAGGAAGUAUUUUUAAAAUUGUAUAGAUGCAACAGAGGAUUGAGCAUCA
B19: chr12:1897663:1897664:+_ENSG00000006831_ENST00000357103|hu_mus|FALSE|FALSE (ssRNA)
RNA: B17 RNA with G80U, G81A
B20: chrX:98862621:98862622:+_ENSMUSG00000034160_ENSMUST00000044475|mus_hu|mus_mus_mus_hu_False|78_78 (ssRNA)
RNA: GGGAGUUCUACAGUCCGACGAUCCUGCAUCUCCUUUAGAGUGUUUCCCAUAUUAGAAUAAGCAUCAGCAAAGGUAGGACUGAUUCGAAUAGCCUCCUUAUAAUGCAUCAGAGCUUCCUGCAGUUUUCCCUGCUGCUGCAGUACCAACAGAGGAUUGAGCAUCA
B21: chr1:6284582:6284583:-_ENSG00000116237_ENST00000343813|hu_hu|FALSE|FALSE (ssRNA)
RNA: B18 RNA with G80U, G81A
B22: chr9:14812383:14812384:-_ENSMUSG00000031934_ENSMUST00000164273|mus_mus|mus_mus_mus_hu_True|68_98 (ssRNA)
RNA: B14 RNA with C42U, U45C, G68C, G72C, U87C, C90G, G108A, C111U, U114C

These binders were tested against T1, UNK ZnF1-3 (assay: nsRBNS (natural sequence RNA bind-n-seq); RBNS binding buffer (assumed for nsRBNS): 25 mM Tris pH 7.5, 150 mM KCl, 3 mM MgCl2, 0.01% Triton X-100, 500 ug/ml BSA, 20 U/ml SUPERase-In, 4 C; UNK is unkempt and MSI1 is Musashi-1; names of the RNAs are library labels; protein concentration not given here; high values mean tight binding).
Work on B1 yielded a binding signal of 1.14 enrichment R.
B2 showed a binding signal of 1.96 enrichment R.
B3 gave a binding signal of 5.6 enrichment R.
For B4, the binding signal was 4.65 enrichment R.
Binder B5 has a binding signal of 5.52 enrichment R.
With B6 the binding signal was 0.982 enrichment R.
Binder B7 has a binding signal of 3.6 enrichment R.
For B8, the binding signal was 3.69 enrichment R.
In the case of B9, the binding signal is reported as 1.11 enrichment R.
B10 gave a binding signal of 1.02 enrichment R.
B11 showed a binding signal of 0.678 enrichment R.
Binder B12 has a binding signal of 1.03 enrichment R.
Binder B13 has a binding signal of 1.01 enrichment R.
For B14, the binding signal was 3.67 enrichment R.
B15 was tested, and the binding signal was 3.85 enrichment R.
In the case of B16, the binding signal is reported as 1.52 enrichment R.
In the case of B17, the binding signal is reported as 3.48 enrichment R.
For B18, the binding signal was 6.98 enrichment R.
B19 showed a binding signal of 3.52 enrichment R.
With B20 the binding signal was 1.09 enrichment R.
B21 gave a binding signal of 6.19 enrichment R.
With B22 the binding signal was 1.27 enrichment R.
